Records with an inconclusive call do not appear. A call without a number means that no potency is given here. Activity calls are given as the source filed them. Unless noted, calls come from the whole dose curve; as a rule, active = well fitted curve in the direction sought with a large enough effect in the repeat runs; inconclusive = weak or mixed curves; inactive = no such curve, though single readings can be large; an effect the other way counts as inactive or inconclusive.

Chain of Bile acid receptor (Homo sapiens) (Q96RI1 whole entry, looked up): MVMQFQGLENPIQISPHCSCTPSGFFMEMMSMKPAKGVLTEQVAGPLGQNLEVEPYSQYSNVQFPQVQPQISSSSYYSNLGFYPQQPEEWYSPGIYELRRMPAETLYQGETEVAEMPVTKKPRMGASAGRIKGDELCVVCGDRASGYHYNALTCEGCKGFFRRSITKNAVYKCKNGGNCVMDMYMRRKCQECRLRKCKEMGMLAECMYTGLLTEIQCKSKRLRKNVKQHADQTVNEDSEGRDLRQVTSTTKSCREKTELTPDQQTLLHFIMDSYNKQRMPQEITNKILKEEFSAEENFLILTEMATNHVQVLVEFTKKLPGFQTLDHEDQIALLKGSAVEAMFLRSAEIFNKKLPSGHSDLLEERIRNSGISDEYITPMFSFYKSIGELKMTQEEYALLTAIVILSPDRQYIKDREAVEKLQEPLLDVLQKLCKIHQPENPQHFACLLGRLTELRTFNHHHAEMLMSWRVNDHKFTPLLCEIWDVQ

Test system in the first experiment: not listed separately
Nature of the experiment: qHTS assay to identify small molecule antagonists of the peroxisome proliferator-activated receptor delta (PPARd) signaling pathway - cell viability counter screen (AID 743213). Note: nearly all actives have a fitted effect of over 50% in size. Conditions: PPARd-bla HEK293H viability, CellTiter-Glo luminescence, 17 h; series mostly up to 62 µM. In outline:
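In this counter screen, HEK293H cells carrying a UAS-beta-lactamase reporter are co-treated with test compounds and 300 nM L165041 (final) for 17 h at 37 C; cell viability is quantified by CellTiter-Glo luminescence.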
Background: Quantitative high-throughput screening tests each substance at several concentrations.
Regarding `CC(=O)CCCCn1c(=O)c2c(ncn2C)n(C)c1=O`, the result was inactive.
As for `CCCCOC(=O)c1ccccc1`, the molecule was classed as inactive.
For `Brc1ccc(-c2ccccc2)cc1`, the call was inactive.
On the same count and under the same terms, with `O=C(CCNNC(=O)c1ccncc1)NCc1ccccc1` the entry was “inactive”; with `COc1ccc(-c2cc(=O)c3c(O)cc(O[C@@H]4O[C@H](CO[C@@H]5O[C@@H](C)[C@H](O)[C@@H](O)[C@H]5O)[C@@H](O)[C@H](O)[C@H]4O)cc3o2)cc1O`, “inactive”.
Still for that read-out and setting: as for `OC[C@H](Cc1cccc(O)c1)[C@H](CO)Cc1cccc(O)c1`, the entry is “inactive”; as for `COCCc1ccc(OCC2CO2)cc1` (stereo not given), “inactive”; as for `O=C(O)c1cc(Br)c(O)c(Br)c1`, “inactive”.
As to `C[C@H](CCC(=O)O)[C@H]1CC[C@H]2[C@@H]3C(=O)C[C@@H]4CC(=O)CC[C@]4(C)[C@H]3CC(=O)[C@]12C`, the call was inactive.
On to `NC(CO)C(=O)NNCc1ccc(O)c(O)c1O` (stereo not given), for which the outcome was inactive.
Regarding `CCC(C)NC(N)=O` (stereo not given), the molecule was classed as inactive.
The same measure, in the same setting: as for `COc1nccnc1NS(=O)(=O)c1ccc(N)cc1`, the entry is “inactive”; as for `Cc1ccccc1OCC(O)CO` (stereo not given), “inactive”; as for `N[C@@H](CCC(=O)N[C@@H](CS)C(=O)NCC(=O)O)C(=O)O`, “inactive”.
On the same count and under the same terms, with `CN(CCOc1ccc(NS(C)(=O)=O)cc1)CCc1ccc(NS(C)(=O)=O)cc1` the entry was “inactive”; with `COc1ccc2nc(SCc3ncc(C)c(OC)c3C)[nH]c2c1`, “inactive”.
The same measure, in the same setting: as for `CCCCCOC(=O)CCC`, the entry is “inactive”.
Regarding `CC(C)OC(=O)CCCCC(=O)OC(C)C`, the result was inactive.
With `COC(=O)CCc1ccc(OCC(O)CNC(C)C)cc1` (stereo not given), the outcome was inactive.
Take `O=C(CCN1CCN(CCO)CC1)N1c2ccccc2Sc2ccc(C(F)(F)F)cc21`: the call was inactive.
On the same count and under the same terms, as for `CCOCCOCCOCC`, the entry is “inactive”; as for `N[C@@H](CCC(=O)Nc1ccc([N+](=O)[O-])cc1)C(=O)O`, “inactive”.
For `Cc1ccc2ccc(Cl)cc2n1`, the outcome was inactive.
Still for that read-out and setting: as for `NNc1nnc(NN)c2ccccc12`, the entry is “inactive”.

The target in another experiment is Peroxisome proliferator-activated receptor delta (Homo sapiens) (UniProt Q03181). Nature of the experiment: qHTS assay to identify small molecule antagonists of the peroxisome proliferator-activated receptor delta (PPARd) signaling pathway (AID 743215; active = well fitted inhibition curve with a large enough effect in the signal ratio in the repeat runs, not every such curve was filed as active; the % refers to the signal ratio;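 note: cells stimulated with agonist L165041 at 300 nM final during compound exposure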). Conditions: HEK293H PPARd-UAS-bla, beta-lactamase FRET ratio, antagonist, 17 h; series mostly up to 62 µM. In outline: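 Antagonist-mode beta-lactamase reporter screen: HEK293H cells with UAS-bla under PPARd control, stimulated by 300 nM L165041 (final) alongside test compound for 17 h at 37 C, then FRET fluorescence after 2 h substrate incubation.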
Chain of Peroxisome proliferator-activated receptor delta (Homo sapiens) (Q03181 whole entry, looked up): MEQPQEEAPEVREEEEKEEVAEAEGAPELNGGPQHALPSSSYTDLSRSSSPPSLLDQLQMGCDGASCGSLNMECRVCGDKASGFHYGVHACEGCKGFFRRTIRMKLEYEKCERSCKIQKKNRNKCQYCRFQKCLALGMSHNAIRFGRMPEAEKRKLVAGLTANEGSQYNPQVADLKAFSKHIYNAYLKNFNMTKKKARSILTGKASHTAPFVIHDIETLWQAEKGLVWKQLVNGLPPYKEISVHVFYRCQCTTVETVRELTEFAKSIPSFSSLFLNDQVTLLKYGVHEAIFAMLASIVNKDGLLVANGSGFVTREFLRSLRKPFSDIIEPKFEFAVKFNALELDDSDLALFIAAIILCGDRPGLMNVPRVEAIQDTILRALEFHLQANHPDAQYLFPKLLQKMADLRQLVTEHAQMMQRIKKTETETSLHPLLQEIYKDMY
Consider `O=C1c2ccccc2C(=O)N1CCl`, for which the result was inactive.
On the same count and under the same terms, as for `CC(=O)CCCCn1c(=O)c2c(ncn2C)n(C)c1=O`, the entry is “inactive”; as for `COc1ccc(-c2cc(=O)c3c(O)cc(O[C@@H]4O[C@H](CO[C@@H]5O[C@@H](C)[C@H](O)[C@@H](O)[C@H]5O)[C@@H](O)[C@H](O)[C@H]4O)cc3o2)cc1O`, “inactive”; as for `O=C(OCC1(COC(=O)c2cccnc2)CCCC(COC(=O)c2cccnc2)(COC(=O)c2cccnc2)C1O)c1cccnc1`, “inactive”.
Consider `C=C(C)C(=O)OCCN(CC)CC`, for which the outcome was inactive.
The same measure, in the same setting: as for `COCCc1ccc(OCC2CO2)cc1` (stereo not given), the entry is “inactive”; as for `COC(=O)c1ccccc1C(=O)c1ccc(OCCN2CCCCC2)cc1`, “inactive”; as for `C[C@H](CCC(=O)O)[C@H]1CC[C@H]2[C@@H]3C(=O)C[C@@H]4CC(=O)CC[C@]4(C)[C@H]3CC(=O)[C@]12C`, “inactive”.
As to `COc1nccnc1NS(=O)(=O)c1ccc(N)cc1`, the outcome was inactive.
As for `Cc1ccccc1OCC(O)CO` (stereo not given), the outcome was inactive.
On to `COc1ccc2nc(SCc3ncc(C)c(OC)c3C)[nH]c2c1`, for which the result was inactive.
On the same count and under the same terms, as for `O=C(CCN1CCN(CCO)CC1)N1c2ccccc2Sc2ccc(C(F)(F)F)cc21`, the entry is “inactive”.
On the same count and under the same terms, with `N[C@@H](CCC(=O)Nc1ccc([N+](=O)[O-])cc1)C(=O)O` the entry was “inactive”.
As for `Cc1ccc2ccc(Cl)cc2n1`, the outcome was inactive.
Still for that read-out and setting: with `NNc1nnc(NN)c2ccccc12` the entry was “inactive”.

A further experiment concerns the target Bile acid receptor (Homo sapiens) (UniProt Q96RI1). Nature of the experiment: qHTS assay to identify small molecule antagonists of the farnesoid-X-receptor (FXR) signaling pathway (AID 743217; active = well fitted inhibition curve with a large enough effect in the signal ratio in the repeat runs, not every such curve was filed as active; the % refers to the signal ratio; note: potency is the fitted concentration of half-maximal effect). Conditions: HEK293T FXR-UAS-bla, beta-lactamase ratio, CDCA-stimulated, 16 h; series mostly up to 62.6 µM. In outline: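 Beta-lactamase reporter under UAS control in HEK 293T cells; compound exposure 16 h at 37 °C in the presence of chenodeoxycholic acid (50 uM final); signal from B/G FRET substrate after 2 h at room temperature.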
As to `O=C1c2ccccc2C(=O)N1CCl`, the Potency result was “inactive”.
`Cc1cccc2nccnc12`: the Potency entry is “inactive”.
For `COC(=O)c1ccccc1C(=O)c1ccc(OCCN2CCCCC2)cc1`, the Potency result is “inactive”.
As to `O=C(O)c1cc(Br)c(O)c(Br)c1`, the Potency entry was “inactive”.
Same read-out and setting: with `O=C(O)c1cc(Cl)cc([N+](=O)[O-])c1Cl` the entry was “inactive”; with `CC1=C(C(=O)O)N2C(=O)[C@@H](NC(=O)[C@H](N)c3ccc(O)cc3)[C@H]2SC1`, “inactive”.
Take `COc1nccnc1NS(=O)(=O)c1ccc(N)cc1`: the Potency entry was “inactive”.
Consider `O=C(NCCN1CCOCC1)c1ccc(Cl)cc1`, for which the Potency result is “inactive”.
On the same count and under the same terms, as for `CC(C)OC(=O)CCCCC(=O)OC(C)C`, the figure is 24.6 µM (active); as for `N[C@@H](CCC(=O)Nc1ccc([N+](=O)[O-])cc1)C(=O)O`, “inactive”.

Test system in the next experiment: not listed separately
In words: qHTS assay to identify small molecule agonists of the farnesoid-X-receptor (FXR) signaling pathway - cell viability counter screen (AID 743218). Note: nearly all actives have a fitted effect of over 45% in size. Particulars: FXR-bla HEK293T viability, CellTiter-Glo luminescence, 16 h; series mostly up to 62.6 µM. The method in brief:
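In GeneBLAzer FXR-UAS-bla HEK 293T cells, compounds act for 16 h at 37 C. Cell viability is then scored in the reporter wells by CellTiter-Glo, 30 min at RT, luminescence.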
As for `O=C1c2ccccc2C(=O)N1CCl`, the Potency entry was “inactive”.
For the molecule `CC(=O)CCCCn1c(=O)c2c(ncn2C)n(C)c1=O`, the Potency result was “inactive”.
The same measure, in the same setting: with `CCCCOC(=O)c1ccccc1` the entry was “inactive”.
On to `Brc1ccc(-c2ccccc2)cc1`, for which the Potency result was “inactive”.
Regarding `CCOc1cc([N+](=O)[O-])c(OCC)cc1N1CCOCC1`, the Potency result was “inactive”.
Same read-out and setting: with `O=C(CCNNC(=O)c1ccncc1)NCc1ccccc1` the entry was “inactive”.
On the same count and under the same terms, as for `COc1ccc(-c2cc(=O)c3c(O)cc(O[C@@H]4O[C@H](CO[C@@H]5O[C@@H](C)[C@H](O)[C@@H](O)[C@H]5O)[C@@H](O)[C@H](O)[C@H]4O)cc3o2)cc1O`, the entry is “inactive”.
On to `Cc1cccc2nccnc12`, for which the Potency result was “inactive”.
The same measure, in the same setting: as for `O=C(OCC1(COC(=O)c2cccnc2)CCCC(COC(=O)c2cccnc2)(COC(=O)c2cccnc2)C1O)c1cccnc1`, the entry is “inactive”.
On the same count and under the same terms, as for `OC[C@H](Cc1cccc(O)c1)[C@H](CO)Cc1cccc(O)c1`, the entry is “inactive”; as for `C=C(C)C(=O)OCCN(CC)CC`, “inactive”; as for `COCCc1ccc(OCC2CO2)cc1` (stereo not given), “inactive”.
The same measure, in the same setting: with `O=C(O)c1cc(Br)c(O)c(Br)c1` the entry was “inactive”; with `CCNC(=O)C1CC(C)CCC1C(C)C` (stereo not given), “inactive”; with `O=C(O)c1cc(Cl)cc([N+](=O)[O-])c1Cl`, “inactive”.
For `CC1=C(C(=O)O)N2C(=O)[C@@H](NC(=O)[C@H](N)c3ccc(O)cc3)[C@H]2SC1`, the Potency result was “inactive”.
Still for that read-out and setting: with `C[C@H](CCC(=O)O)[C@H]1CC[C@H]2[C@@H]3C(=O)C[C@@H]4CC(=O)CC[C@]4(C)[C@H]3CC(=O)[C@]12C` the entry was “inactive”.
Turning to `NC(CO)C(=O)NNCc1ccc(O)c(O)c1O` (stereo not given), the Potency result was “inactive”.
As for `COC(=O)[C@@H]1[C@H]2C[C@H]3c4[nH]c5ccccc5c4CCN3C[C@@H]2CC[C@@H]1O`, the Potency entry is “inactive”.
The same measure, in the same setting: as for `CCC(C)NC(N)=O` (stereo not given), the entry is “inactive”.
Take `Cc1ccccc1OCC(O)CO` (stereo not given): the Potency entry was “inactive”.
In the case of `N[C@@H](CCC(=O)N[C@@H](CS)C(=O)NCC(=O)O)C(=O)O`, the Potency result was “inactive”.
Same read-out and setting: with `CN(CCOc1ccc(NS(C)(=O)=O)cc1)CCc1ccc(NS(C)(=O)=O)cc1` the entry was “inactive”.
For the molecule `COc1ccc2nc(SCc3ncc(C)c(OC)c3C)[nH]c2c1`, the Potency entry was “inactive”.
Still for that read-out and setting: with `CCCCCOC(=O)CCC` the entry was “inactive”.
Same read-out and setting: as for `CC(=O)Nc1cccc(C)c1`, the entry is “inactive”; as for `CC(C)OC(=O)CCCCC(=O)OC(C)C`, “inactive”; as for `COC(=O)CCc1ccc(OCC(O)CNC(C)C)cc1` (stereo not given), “inactive”.
As to `CCOCCOCCOCC`, the Potency result was “inactive”.
The same measure, in the same setting: with `N[C@@H](CCC(=O)Nc1ccc([N+](=O)[O-])cc1)C(=O)O` the entry was “inactive”.
With `Cc1ccc2ccc(Cl)cc2n1`, the Potency result was “inactive”.

The values above are taken from PubChem BioAssay (Tox21).
